Compounds with a hit are over-represented: about 4.5% of the library has one in this group of screens.
SKKanGAS inh: inhibitors of SKKanGAS S. pyogenes growth in kanamycin (SK-promoter or general growth effect); BacTiter-Glo, 6 h; inhibition, % at 7.5 µM; hit rate 1.3% among 300,000;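 active = mean replicate score, as percent of positive control median, at least 50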;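 note: strain carries kanamycin resistance gene driven by streptokinase promoter and grows in 40 µg/ml kanamycin; loss of luminescence reflects streptokinase promoter inhibition or plain growth inhibition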
PfHsp90 set2: reduces growth (ATP signal) of yeast expressing P. falciparum Hsp90. S. cerevisiae expressing PfHsp90, BacTiter-Glo ATP, 48 h; yeast lacking PDR1 and PDR3 efflux regulators. hit rate 0.32% among 310,000. inhibition, % at 9.4 µM;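 active = every replicate shows inhibition above about 80%, whatever the replicate mean, limit read from the data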
TIM10 inh: TIM10 yeast growth inhibition | hit rate 1.4% among 330,000 | inhibition, % at 10 µM | S. cerevisiae TIM10 strain growth, BacTiter-Glo luminescence, 24 h;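 active = inhibition of 40% or more at the single tested concentration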;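 note: wild-type TIM10 isogenic control strain grown at permissive 25 °C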
tim23-1 inh: growth inhibitors of tim23-1 mutant yeast; S. cerevisiae tim23-1 growth, BacTiter-Glo luminescence, 24 h; inhibition, % at 20 µM; hit rate 1.3% among 330,000;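 active = growth inhibition of the mutant yeast at or above 50%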;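 note: temperature-sensitive mutant grown at 25 °C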
NLRP3 yeast inh: blocks the NALP3 inflammasome reconstituted in yeast; Yeast reconstituted NLRP3/ASC/caspase-1, beta-gal luminescence, 24 h; inhibition, % at 10 µM; hit rate 0.39% among 330,000;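 active = inhibition of 50% or more; inactive = inhibition below 50%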
tim10-1 inh: inhibits growth of tim10-1 mutant yeast | hit rate 2.2% among 330,000 | inhibition, % at 20 µM | S. cerevisiae tim10-1 ts strain growth, BacTiter-Glo, 24 h;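 active = inhibition of at least 40%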;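 note: mutant grown at 25 °C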
tim10-1 confirm: confirmation of tim10-1 mutant yeast growth inhibitors. shares compounds with tim10-1 inh. S. cerevisiae tim10-1 ts strain growth, BacTiter-Glo, 24 h. inhibition, % at 20 µM. hit rate 56% among 7,400. AID 463213;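 active = inhibition of yeast growth at or above a set limit in either of two repeat tests at 20 µM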;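 note: tim10-1 mutant grown at permissive 25 °C to find synthetic lethal compounds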
Of the large screens only hits and unclear results are named; the others gave an inactive call (follow-up assays come after a bar, where shown).

CC(OC(=O)c1ccc(S(=O)(=O)NCc2ccco2)cc1)C(=O)Nc1ccccc1 (centres undefined)	none (no result: SKKanGAS inh)
Nc1cc(-c2ccc(Br)cc2)nn1Cc1ccccc1	none (no result: TIM10 inh, tim23-1 inh, NLRP3 yeast inh, tim10-1 inh)
CN1/C(=C\C(=O)COC(=O)CN2C(=O)C3CC=CCC3C2=O)C(C)(C)c2ccccc21 (centres undefined)	tim10-1 inh 42 | tim10-1 confirm inactive
Cc1cc([N+](=O)[O-])ccc1NC(=O)CSc1nncn1-c1cccnc1	none
Cc1noc(C)c1CSCC(=O)Nc1nc(-c2ccc(F)c(F)c2)cs1	tim10-1 inh 40 | tim10-1 confirm inactive
c1ccc2sc(-c3ccc4c(c3)OCO4)nc2c1	tim10-1 inh 45 (no result: SKKanGAS inh) | tim10-1 confirm 46
COCCOc1ccc(C(F)(F)F)cc1NC(=O)c1ccccc1	none
NC(=O)COC(=O)c1ccc(Cl)c(S(=O)(=O)N(Cc2ccccc2)c2ccc(Cl)cc2)c1	tim10-1 inh 41 | tim10-1 confirm 32
COc1ccc(-n2ncc(S(=O)(=O)c3ccccc3)c2-c2ccc(Cl)cc2)cc1	tim10-1 inh 41 | tim10-1 confirm inactive
Cc1ccccc1C(=O)N1CCN(c2ccc(NC(=O)c3ccc4c(c3)OCO4)cc2)CC1	tim10-1 inh 44 (no result: PfHsp90 set2) | tim10-1 confirm 29
O=C(CCl)N1CCN(S(=O)(=O)c2ccc3ccccc3c2)CC1	tim10-1 inh 40 | tim10-1 confirm 33
COc1cccc(CN(C)C(=O)c2cc(COc3c(F)cccc3F)on2)c1	none (no result: PfHsp90 set2)
CC(=O)NCC1CCCN(C(=O)c2ccc(OC3CCN(Cc4ccccn4)CC3)cc2)C1 (centres undefined)	none
OCC1CCCN(c2ncnc3scc(-c4ccccc4)c23)C1 (centres undefined)	none
COc1ccc([C@H]2CC(=O)C=C(c3ccnc4ccc(Cl)cc34)C2)cc1	none (no result: SKKanGAS inh)
O=C(CSc1cn[nH]n1)Nc1ccc(Cl)cc1Cl	none
Nn1c(SCc2ccc(Br)cc2)nnc1-c1ccncc1	none
COc1ccc(-c2nc3n(c(=O)c2C#N)CCS3)cc1	tim10-1 inh 45 | tim10-1 confirm inactive
O=C(c1ccc([N+](=O)[O-])cc1)N(Cc1ccccc1)c1ccccn1	none
CCCCCCCCOC(=O)c1c(CSC(=N)N)n(C)c2cc(Br)c(OC(C)=O)cc12	SKKanGAS inh 75, tim10-1 inh 46 (no result: PfHsp90 set2) | tim10-1 confirm inactive
O=C1Nc2ccc(Br)cc2C12OCCO2	none
CC1=Nc2ccccc2/C1=C\c1nc(-c2ccc(F)cc2)oc1O	SKKanGAS inh 81, tim10-1 inh 53 | tim10-1 confirm inactive
Cc1cc(OCc2cc(C(=O)NC(C)c3c(C)nn(C)c3C)no2)cc(C)c1Cl (centres undefined)	tim10-1 inh 46 | tim10-1 confirm inactive
O=C(Cc1cccc(NC(=O)C2CCN(C(=O)C3CCCC3)CC2)c1)Nc1cccc(C(=O)N2CCOCC2)c1	none (no result: SKKanGAS inh, TIM10 inh, tim23-1 inh, NLRP3 yeast inh, tim10-1 inh)
CCn1c2ccccc2c2cc(/C=N/n3cnnc3)ccc21	none
COc1ccc(-c2nn(-c3ccccc3)cc2/C=N/O)cc1OC	none
CCCOc1cccc(NC(=O)c2c(-c3ccccc3)noc2C)c1	tim10-1 inh 41 | tim10-1 confirm inactive
CCOc1cc(C2NC(=O)CCC2[N+](=O)[O-])cc(Br)c1OCC (centres undefined)	none
COc1ccc(-c2csc(NC3=NCCCCC3)n2)cc1	none
Cc1cccc(C)c1OCC(=O)N=Nc1c(O)[nH]c2ccc(Br)cc12	tim10-1 inh 53 | tim10-1 confirm 35
Cc1ccccc1NS(=O)(=O)c1cc(C(=O)NCCC2=CCCCC2)ccc1C	tim10-1 inh 40 | tim10-1 confirm inactive
N#CCc1nn2c(-c3ccccc3)ccnc2c1C#N	tim10-1 inh 43 | tim10-1 confirm inactive
Cc1cc(NC(=O)C(C)SCC(=O)Nc2ccccc2OC(F)F)no1 (centres undefined)	none
CN(C)S(=O)(=O)c1ccc(NC(=O)c2ccc(Br)o2)cc1	none

Bioassay records as filed in PubChem BioAssay.
